Measurements published in PubChem BioAssay AID463195 (Sanford-Burnham Center for Chemical Genomics, 2010).
Among all 330,000 compounds or so, about 4,600 (1.4%) were called active.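 Rule for the calls: active = inhibition of 40% or more at the single tested concentration; inactive = the rest.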 For the sample, actives were picked, then their nearest neighbours and some compounds at random.

Experiment: wild-type TIM10 yeast growth inhibition – luminescence, uHTS, counter-screen for tim10-1 yeast inhibitor project, primary screen (AID 463195);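 note: wild-type TIM10 isogenic control strain grown at permissive 25 °C; 0% = DMSO yeast wells and 100% = minimal medium wells without yeast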
Conditions: S. cerevisiae TIM10 strain growth, BacTiter-Glo luminescence, 24 h; at 10 µM; active compounds read high

Compound	inhibition
CCN(CC)CCN(C(=O)c1cc(Cl)sc1Cl)c1nc2cc3c(cc2s1)OCO3	23.3% (inactive)
O=C(/C=C/c1ccc(Cl)c([N+](=O)[O-])c1)c1cccnc1	73.9% (active)
CC1(C)NC(=O)N(CCCCSc2ccc(Cl)cc2)C1=O	-13.6% (inactive)
CC1CCCN(CCOCCOc2ccccc2-c2ccccc2)C1 (stereo not drawn)	-0.424% (inactive)
CCCC1CCC(=NNC(=S)NCCc2ccccc2)CC1 (stereo not drawn)	-23.1% (inactive)
O=c1ccc2cc(S(=O)(=O)Nc3ccccc3F)ccc2o1	4.92% (inactive)
O=C(Oc1cccc(C(=S)N2CCOCC2)c1)c1cccc(Cl)c1	17.1% (inactive)
c1ccc2c(NCC3CCCO3)nc(-c3ccncc3)nc2c1 (stereo not drawn)	19.5% (inactive)
c1ccc(COc2ccccc2CNCc2cccnc2)cc1	-6.88% (inactive)
OCC1(Cc2ccccc2C(F)(F)F)CCN(Cc2cccc3cnccc23)CC1	-41.2% (inactive)
O=C1C2C3C=CC(C4CC34)C2C(=O)N1c1nccs1 (stereo not drawn)	-2.66% (inactive)
Cc1cccc(-n2c(SCC(N)=O)nc3c(c2=O)C2(CCCCC2)Cc2ccccc2-3)c1	12.4% (inactive)
CC(=O)CSc1nnc(CSc2ncccn2)n1C1CCCCC1	3.42% (inactive)
O=C(Nc1ccc2c(c1)OCCO2)C1CCCN(c2ncccn2)C1 (stereo not drawn)	-4.49% (inactive)
O=C(Oc1c(-c2ccco2)oc2ccccc2c1=O)c1cccnc1	63.5% (active)
C/C=C/C(=O)OCC(=O)Nc1ccc(F)cc1Cl	-3.48% (inactive)
COc1ccc2c(c1)O/C(=C\c1ccccc1O)C2=O	23.8% (inactive)
O=C(Nc1cccc(O)c1)c1ccc(C(=O)c2ccccc2)o1	30.4% (inactive)
COC1=C(N2CCOCC2)C(=O)c2ccccc2C1=O	-3.21% (inactive)
CN(C)Cc1c(O)ccc2occ(C(O)c3ccccc3)c12 (stereo not drawn)	9.39% (inactive)
O=C(O)c1ccc(N/N=C/c2cn(-c3ccccc3)nc2-c2cccs2)cc1	56.3% (active)

Compound	inhibition
C=CCN(C(=O)Cn1ncc2c1-c1cc(C)ccc1OC2)c1ccccc1	16.6% (inactive)
CCc1ccc(S(=O)(=O)N/N=C\c2ccc([N+](=O)[O-])o2)cc1	14.1% (inactive)
Cc1cccc(C(=O)Nc2ccc(C(=O)/C=C/c3cccs3)cc2)c1	10% (inactive)
Cc1cc(OC(=O)c2c(Cl)cccc2Cl)nc(C)n1	-1.42% (inactive)
O=c1c2ccccc2nnn1CSc1nc2sc3c(c2c(=O)n1CC1CCCO1)CCC3 (stereo not drawn)	25.8% (inactive)
O=C(CCCN1C(=O)CCC1=O)Nc1ccc(Cl)c(C(F)(F)F)c1	-0.757% (inactive)
O=S(=O)(NC(=S)Nc1ccccc1)c1ccc(F)cc1	-5.64% (inactive)
CC(C)CC(=O)NC(=S)Nc1ccc(F)cc1F	41.9% (active)
CN(C)CCc1c[nH]c2ccc(Cn3cncn3)cc12	5.24% (inactive)
O=C(CN1CCN(C(=O)c2cccc(F)c2)CC1)Nc1ccccc1F	-0.2% (inactive)
COc1ccc(CNC(=O)c2ccc3oc(C(C)C)nc3c2)cc1	2.31% (inactive)
CCc1ccc(NC(=O)NC(C)c2ccc3c(c2)OCO3)cc1 (stereo not drawn)	6.53% (inactive)
Cn1c(-c2sccc2OCc2cccc(C(F)(F)F)c2)n[nH]c1=S	42.2% (active)
C/C(=N/NC(=S)Nc1ccccc1)c1ccc2c(c1)OCO2	43.2% (active)
Cc1[nH]c2ccccc2c1C(=O)CSCC(=O)O	13.1% (inactive)
COC(=O)c1c(NC(=O)CSc2nncs2)sc2c1CCCCC2	43.7% (active)
C=C(C)COc1ccc(-c2n[nH]c(C)c2-c2ccccc2)c(O)c1	45.6% (active)
COc1ccc(C(=O)COC(=O)c2ccc([N+](=O)[O-])s2)cc1OC	60.6% (active)
CCC(C)Cn1c(O)cc2nn(-c3nc4ccccc4s3)c(=O)c-2c1C (stereo not drawn)	-6.61% (inactive)
C=CCNC(=O)COC(=O)CNC(=O)c1cc(Cl)cc([N+](=O)[O-])c1	-0.359% (inactive)
O=C(CSc1cccc[n+]1[O-])c1ccc(Cl)cc1	1.21% (inactive)

Compound	inhibition
COC(=O)c1onc(-c2c(OC)cc(OC)cc2OC)c1C(=O)OC	6.8% (inactive)
Cc1ccc(OCc2n[nH]c(=S)n2-c2ccccc2)cc1	16.5% (inactive)
COc1cc(NC(=O)COC(=O)c2ccc([N+](=O)[O-])s2)cc(OC)c1OC	32.6% (inactive)
CNC(=S)NNC(=O)c1oc2nc(-c3ccccc3)cc(-c3ccco3)c2c1N	2.74% (inactive)
COc1cc(C(=O)NN(CCC#N)C2=NS(=O)(=O)c3ccccc32)cc(OC)c1OC	8.55% (inactive)
Cc1nc(-c2ccc(Cl)cc2)sc1C(=O)CBr	51.9% (active)
O=C(Nc1cccc(Cl)c1)C1CCCN(c2cnccn2)C1 (stereo not drawn)	42.8% (active)
Cc1ccc(/C(N)=N/OC(=O)COc2ccc(Cl)c(C)c2)cc1	30.7% (inactive)
Cn1c(CC2Sc3ccccc3NC2=O)nnc1SCC(=O)c1ccc(Cl)cc1 (stereo not drawn)	2.41% (inactive)
O=C(Nc1ccc(Br)cn1)c1ccc([N+](=O)[O-])o1	57.3% (active)
CC(=O)N1c2ccccc2N(Cc2ccc([N+](=O)[O-])cc2)C(=O)C1(C)C	27.8% (inactive)
Cc1cc[n+](-c2[nH]c(=O)sc2/C=N/NC(=O)c2ccccc2[O-])cc1C	2.83% (inactive)
Cc1noc(C)c1S(=O)(=O)Nc1ccc(C(=O)N2CCN(c3ccc(F)cc3)CC2)cc1	3.71% (inactive)
CN(C)CCCN(C(=O)c1ccc(S(=O)(=O)N2CCCCCC2)cc1)c1nc2ccc(Br)cc2s1	34.5% (inactive)
Cc1nc(-c2ccc(Cl)cc2)sc1C1(C)CC(c2ccc(Br)cc2)=NO1 (stereo not drawn)	7.58% (inactive)
Cc1ccc(S(=O)(=O)N2CCOCC2)cc1C(=O)NC(=S)N(Cc1ccccc1)C(C)C	15.5% (inactive)
Nn1cnnc1N/N=C/c1cc([N+](=O)[O-])c(Cl)cc1Cl	-10.5% (inactive)
O=C(c1ccc(F)cc1)C1CCN(Cc2cn[nH]c2-c2ccccc2)CC1	7.29% (inactive)
COc1ccc2nc(N3CCN(C(=O)c4ccc([N+](=O)[O-])o4)CC3)sc2c1	43.2% (active)
COc1ccccc1C(=O)Nc1nc2nc(-c3ccccc3)cc(=O)n2[nH]1	-9.51% (inactive)
Cc1nn(Cc2ccccc2Cl)c(C)c1NC(=O)Cn1nc([N+](=O)[O-])c(Cl)c1C	2.84% (inactive)
